# Experimental data published in PubChem BioAssay (NCI).
# Several values for one entry are separate records, joined by “and”; a condition that tells them apart may be missing. Identical values can stand only once. The panel holds about 83,000 compounds, 20% with a hit somewhere; the sample as a whole holds those more often.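 Cell lines were cultured in 96-well plates, exposed to a single compound concentration, and assessed for percent growth 48 hours later.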 Activity calls are given as the source filed them. Rule for the calls: active = growth percent below 10; inactive = the rest.
# What was measured:
# Assay in all cases: NCI-60 one-dose screen, 48 h (100 = growth as untreated, 0 = no growth, -100 = all killed)
# Conditions in all cases: 10 µM unless noted
# SR leukemia = test system: SR leukemia
# RPMI-8226 leukemia = test system: RPMI-8226 leukemia
# OVCAR-8 ovarian = test system: OVCAR-8 ovarian
# OVCAR-5 ovarian = test system: OVCAR-5 ovarian
# OVCAR-4 ovarian = test system: OVCAR-4 ovarian
# SK-OV-3 ovarian = test system: SK-OV-3 ovarian
# IGROV1 ovarian = test system: IGROV1 ovarian
# OVCAR-3 ovarian = test system: OVCAR-3 ovarian
# HS 578T breast = test system: HS 578T breast
# NCI/ADR-RES ovarian = test system: NCI/ADR-RES ovarian
SMILES,growth (SR leukemia),growth (RPMI-8226 leukemia),growth (OVCAR-8 ovarian),growth (OVCAR-5 ovarian),growth (OVCAR-4 ovarian),growth (SK-OV-3 ovarian),growth (IGROV1 ovarian),growth (OVCAR-3 ovarian),growth (HS 578T breast),growth (NCI/ADR-RES ovarian)
CC(=O)c1ccccc1O,79% (inactive),106% (inactive) and 103% (inactive),112% (inactive) and 101% (inactive) and 105% (inactive),102% (inactive) and 98.4% (inactive) and 116% (inactive),110% (inactive) and 107% (inactive) and 111% (inactive),114% (inactive) and 102% (inactive) and 101% (inactive),102% (inactive) and 105% (inactive) and 101% (inactive),114% (inactive) and 109% (inactive) and 106% (inactive),95.7% (inactive) and 109% (inactive) and 98.9% (inactive),100% (inactive) and 98.6% (inactive) and 103% (inactive)
COc1cc2c(Nc3ccc(Cl)c(Cl)c3F)ncnc2cc1OCC1C[C@@H]2CN(C)C[C@@H]2C1 (stereo not given in full),-23.1% (active) and -45.4% (active),-48.5% (active) and 6.02% (active),-88.4% (active) and 27.4% (inactive),-89.8% (active) and 37.6% (inactive),-42.7% (active) and 29.5% (inactive),-87.7% (active) and -13.8% (active),-70.1% (active) and -9.02% (active),-53.9% (active) and 25.6% (inactive),-16.9% (active),-56.5% (active) and 29.6% (inactive)
NC(=S)N/N=C(\c1ccc(Br)cc1)C1CC1,87.6% (inactive),71.3% (inactive) and 60.9% (inactive),83% (inactive),110% (inactive) and 97.1% (inactive),74.4% (inactive),105% (inactive) and 97% (inactive),18.1% (inactive) and 42.3% (inactive),38.3% (inactive) and 37.1% (inactive),96.1% (inactive) and 98% (inactive),74.2% (inactive) and 57.5% (inactive)
Cc1ncsc1CCO,104% (inactive) and 111% (inactive),106% (inactive) and 122% (inactive),104% (inactive) and 97% (inactive),103% (inactive),120% (inactive) and 116% (inactive),101% (inactive) and 110% (inactive),124% (inactive) and 107% (inactive),124% (inactive) and 93.9% (inactive),110% (inactive) and 101% (inactive),108% (inactive) and 102% (inactive)
Cc1ccc2nc3c(nc2c1)-c1cccc2cccc-3c12,64.9% (inactive),89.9% (inactive),69.6% (inactive),94.6% (inactive),92% (inactive),112% (inactive),63.9% (inactive),88.1% (inactive),92.9% (inactive),86.1% (inactive)
Cc1n[nH]c(=O)n(/N=C\c2c[nH]c3ccccc23)c1=O,108% (inactive),105% (inactive),102% (inactive),106% (inactive),96.9% (inactive),97.2% (inactive),102% (inactive),107% (inactive),108% (inactive),106% (inactive)
CC(C(=O)O)n1cc(C#N)c(=O)[nH]c1=O (stereo not given),93.5% (inactive) and 99.9% (inactive),106% (inactive) and 104% (inactive),103% (inactive) and 113% (inactive),94.8% (inactive) and 105% (inactive),108% (inactive) and 110% (inactive),102% (inactive) and 98.6% (inactive),101% (inactive) and 109% (inactive),116% (inactive) and 101% (inactive),114% (inactive) and 113% (inactive),106% (inactive)
Oc1c(CN2CCCCC2)ccc2cccnc12,32.4% (inactive) and 33.2% (inactive),58.5% (inactive),33.1% (inactive) and 23.3% (inactive),68.9% (inactive) and 51.1% (inactive),29.3% (inactive),54.5% (inactive) and 50.8% (inactive),46% (inactive) and 55.3% (inactive),14.4% (inactive) and 52.7% (inactive),89.5% (inactive) and 89.1% (inactive),7.05% (active) and 4.34% (active)
CC(C)(O)Cn1cc(-c2ccc3nc(OC4CC4)ccc3c2)c2c(N)ncnc21,49.9% (inactive) and 21% (inactive),55.3% (inactive) and 39.9% (inactive),90.2% (inactive) and 63.6% (inactive),84.7% (inactive) and 48.4% (inactive),96.3% (inactive) and 63.1% (inactive),83.4% (inactive) and 57.9% (inactive),74% (inactive) and 42.2% (inactive),109% (inactive) and 69.8% (inactive),71.1% (inactive) and 31.9% (inactive),94.9% (inactive) and 67.1% (inactive)
Cc1cccc(/C=C\C(=O)c2ccccc2)c1,42.8% (inactive) and -0.91% (active),26% (inactive),93.9% (inactive) and 101% (inactive),104% (inactive) and 103% (inactive),93.3% (inactive) and 113% (inactive),101% (inactive),91.6% (inactive),98.8% (inactive) and 101% (inactive),112% (inactive) and 104% (inactive),97% (inactive) and 101% (inactive)
CCCCCCCCCCCCOc1ccccc1C=O,84.9% (inactive),96.4% (inactive),94.6% (inactive),101% (inactive),86.5% (inactive),95.7% (inactive),112% (inactive),108% (inactive),97% (inactive),102% (inactive)
O=C(Nc1ccc(Cl)cc1)c1cc2ccccc2cc1O,15.8% (inactive) and -13.9% (active),-10.7% (active) and -29% (active),26.1% (inactive) and -5.89% (active),78.8% (inactive) and 42.7% (inactive),34.5% (inactive) and 20.9% (inactive),18.9% (inactive),23.3% (inactive) and 21.8% (inactive),14.4% (inactive) and 5.62% (active),15.8% (inactive) and 4.92% (active),12.5% (inactive) and 6.49% (active)
CC[N+](CC)(CC(=O)Nc1c(C)cccc1C)Cc1ccccc1,92.4% (inactive),74% (inactive) and 113% (inactive),95.2% (inactive) and 105% (inactive),119% (inactive) and 99.1% (inactive),80.4% (inactive) and 105% (inactive),102% (inactive) and 107% (inactive),85.4% (inactive) and 94.5% (inactive),104% (inactive) and 109% (inactive),109% (inactive),90.3% (inactive) and 102% (inactive)
O=C(CN1CCN(c2cc3c(cc2F)c(=O)c(C(=O)O)cn3C2CC2)CC1)Nc1ccc(Cl)cc1,71.1% (inactive) and 71.4% (inactive),72.2% (inactive),78.8% (inactive) and 95% (inactive),105% (inactive) and 96% (inactive),85.3% (inactive) and 83.2% (inactive),63.4% (inactive) and 82.2% (inactive),93.8% (inactive) and 97.3% (inactive),94.4% (inactive) and 102% (inactive),87.7% (inactive) and 93.6% (inactive),101% (inactive) and 96.9% (inactive)
CC1=NN(c2ccccc2)C(=O)C1C(=O)c1ccccc1 (stereo not given),82.7% (inactive),91.9% (inactive),88.4% (inactive),120% (inactive),108% (inactive),112% (inactive),100% (inactive),102% (inactive),127% (inactive),101% (inactive)
